Hits are enriched below; roughly 9.2% of the tested compounds scored in any of these assays.
SMN2 splice enh – SMN2 splice variant enhancement; Potency, µM (series often up to 46.1 µM), without a hit: at the top dose activity change, positive = activation, usual class: activators; 210,000 tested, 2.8% active; HEK293 SMN2-luciferase splicing reporter, luminescence, 30-36 h; AID 1458; further: % of control where 0% means no effect; nearly all actives have a fitted effect of over 55% in size
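HEK293 cells carry an SMN2 minigene-luciferase reporter in which exon 7 inclusion puts luciferase in frame. Cells were seeded at 2000 cells/well, attached for 10-12 hours, then exposed to compounds for 30-36 hours at 37C before ONE-Glo luminescence.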
NPC1 promoter act – activates the NPC1 promoter; Huh7 NPC1 promoter luciferase reporter, 24 h; AID 485313; 320,000 tested, 2.4% active; Potency, µM (series often up to 9.22 µM), for the others: top-dose activation, usual class: activators; further: % of control where 0% means no effect; nearly all actives have a fitted effect of over 60% in size
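Huh7 cells stably carrying NPC1 promoter–luciferase, plated in Opti-MEM with 10% FBS for 2 h, were exposed to compound in DMSO for 24 h at 37 °C; luciferase reagent was added for 10 min and luminescence read.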
FLuc counter – firefly luciferase modulation, counter-screen for miR-21 project. purified FLuc, Km substrates, luminescence inhibition. Potency, µM (titrated, usually from 57.5 µM), for inactives: at the highest dose activity change, negative = inhibition, actives largely listed as inhibitors. 360,000 tested, 6.9% active;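 further: plate controls were vehicle for no effect and reference inhibitor for full effect; nearly all actives have a fitted effect of over 55% in size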
Target sequence (P08659 whole entry, looked up): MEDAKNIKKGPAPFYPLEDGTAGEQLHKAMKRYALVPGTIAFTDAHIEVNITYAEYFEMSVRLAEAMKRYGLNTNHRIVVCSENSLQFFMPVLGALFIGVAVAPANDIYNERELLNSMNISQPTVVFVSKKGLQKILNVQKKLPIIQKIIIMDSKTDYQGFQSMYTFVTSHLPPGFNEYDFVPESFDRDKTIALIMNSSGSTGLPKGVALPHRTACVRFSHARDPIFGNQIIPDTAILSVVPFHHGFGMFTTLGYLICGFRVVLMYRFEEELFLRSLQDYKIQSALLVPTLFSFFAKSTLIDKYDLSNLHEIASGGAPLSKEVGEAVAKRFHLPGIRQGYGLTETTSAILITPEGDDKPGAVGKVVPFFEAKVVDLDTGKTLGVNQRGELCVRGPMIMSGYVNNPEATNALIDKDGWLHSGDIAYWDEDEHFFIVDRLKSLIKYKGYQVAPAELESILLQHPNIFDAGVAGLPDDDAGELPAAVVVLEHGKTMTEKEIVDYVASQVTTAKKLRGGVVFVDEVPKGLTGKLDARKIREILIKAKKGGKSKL
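Purified P. pyralis luciferase, 10 nM final, with Km-level 10 uM D-luciferin and 10 uM ATP in 50 mM Tris acetate pH 7.5, 10 mM Mg acetate, 0.01% Tween-20, 0.05% BSA; 6-point qHTS titration about 60 µM downward; luminescence read.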
ELG1 repair inh – ELG1-dependent DNA repair inhibition. 330,000 tested, 2.3% active. HEK293T ELG1-luciferase reporter, luminescence, 16 h; DNA damage induced by 5-fluorouridine. Potency, µM (doses to about 46.1 µM), for inactives: at the top dose activity change, negative = inhibition, hits mostly inhibitors; further: on the % scale 0 is the no-effect control and ±100 the full control effect; nearly all actives have a fitted effect of over 55% in size
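Quantitative HTS, concentration-response format. 2,000 cells/well co-treated with 5-fluorouridine and compound, 16 hr in 5% CO2 at 37 °C; ONE-Glo luminescence read after 30 min.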
Rab9 promoter act – activates the Rab9 promoter; Huh7 Rab9 promoter-luciferase reporter, luminescence, 24 h; Potency, µM (series often up to 9.22 µM), without a hit: at the highest dose activation, negative = inhibition, most hits filed as activators; 320,000 tested, 2.8% active; further: % of control where 0% means no effect; nearly all actives have a fitted effect of over 60% in size
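Huh7 cells stably carrying Rab9 promoter–luciferase reporter, plated 1500 cells/well, compound added after 2 h and incubated 24 h at 37 °C; luciferase luminescence then read after 10 min with detection reagent.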
ELG1 genotoxic – inducers of genotoxicity in HEK293T ELG1-luciferase cells; AID 504466; HEK293T ELG1-luciferase reporter, luminescence, 16 h; 330,000 tested, 1.3% active; Potency, µM (doses to about 46 µM), for inactives: top-dose activity change, positive = activation, actives largely listed as activators; further: % of control where 0% means no effect; nearly all actives have a fitted effect of over 60% in size
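Cells (2,000/well) expressing the ELG1-luciferase fusion are dosed by pin tool and kept 16 hr at 37 °C, 5% CO2. Signal comes from ONE-Glo luciferase reagent after 30 min at room temperature.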
* hit, by the source's call; [ ] = another dose, or the depositor's remark. The call rests on the fitted dose curve; in most records, active means well fitted curve in the direction sought with a large enough effect; inconclusive means small, poorly fitted or top-dose-only effect, or another doubt; inactive means no such curve, though single readings can be large; an effect the other way counts as inactive or inconclusive. Potency means the concentration at half of the fitted maximal effect.

How did Cc1cnc(C(=O)Nc2ccc(N3CCCCC3)cc2)cn1 do in these assays?
SMN2 splice enh: 11µM*; NPC1 promoter act: 3.5µM*; FLuc counter: 7.6µM*; ELG1 repair inh: inconclusive; Rab9 promoter act: 3.2µM*; ELG1 genotoxic: inconclusive

What do the screens show for `COc1ccc(-c2cn(-c3ccc(OC)cc3)c3[n+]2-c2ccccc2CC3)cc1`?
SMN2 splice enh: -49%; NPC1 promoter act: -31%; FLuc counter: 3%; ELG1 repair inh: 9.2µM*; Rab9 promoter act: -42%; ELG1 genotoxic: -3%

How did C=CCNC(=O)C1CCN(c2cc(C)nc(-c3ccccc3)n2)CC1 do in these assays?
SMN2 splice enh: 21%; NPC1 promoter act: -3%; FLuc counter: 1%; ELG1 repair inh: -22%; Rab9 promoter act: -3%; ELG1 genotoxic: -4%

How did OCc1cn(-c2ccccc2)nc1-c1ccc(Br)cc1 do in these assays?
NPC1 promoter act: inconclusive; FLuc counter: 17µM*; ELG1 repair inh: inconclusive; Rab9 promoter act: inconclusive; ELG1 genotoxic: inconclusive

How did Cc1ccc(C(=O)Nc2nc(C(C)(C)C)cs2)s1 do in these assays?
SMN2 splice enh: -5%; NPC1 promoter act: inconclusive; FLuc counter: 5.4µM*; ELG1 repair inh: inconclusive; Rab9 promoter act: 3.2µM*; ELG1 genotoxic: 4.6µM*

Results for CCCCNC(=O)c1sc2ncnc(N3CCc4ccccc4C3)c2c1C ?
SMN2 splice enh: 1%; NPC1 promoter act: 3%; FLuc counter: -3%; ELG1 repair inh: inconclusive; Rab9 promoter act: -7%; ELG1 genotoxic: -4%

What do the screens show for `CCCCCCC1CCC(C(=O)NC(C(=O)O)C(C)C)CC1` (centres undefined)?
SMN2 splice enh: -7%; FLuc counter: inconclusive

How did COc1ccccc1NC(=O)COC(=O)c1ccc([N+](=O)[O-])s1 do in these assays?
SMN2 splice enh: 8%; NPC1 promoter act: -3%; FLuc counter: -13%; ELG1 repair inh: 6%; Rab9 promoter act: -2%; ELG1 genotoxic: 0%

What do the screens show for `CCc1ccc(NC(=O)[C@H](Cc2ccccc2)NC(=O)C2CCN(C(=O)[C@@H](N)CC(C)C)CC2)cc1`?
NPC1 promoter act: -5%; FLuc counter: 1%; ELG1 repair inh: 8%; Rab9 promoter act: -2%; ELG1 genotoxic: 3%

Results for Cc1ccc(NC(=O)C2CC(=O)Nc3nncn32)cc1 (centres undefined) ?
SMN2 splice enh: 9%; NPC1 promoter act: -7%; FLuc counter: -1%; ELG1 repair inh: 6%; Rab9 promoter act: -3%; ELG1 genotoxic: 3%

How did CCOC(=O)c1sc(SC)c2c1CCCC2=O do in these assays?
NPC1 promoter act: -1%; FLuc counter: 0%; ELG1 repair inh: 4%; Rab9 promoter act: -3%; ELG1 genotoxic: 2%

Results for CCCSc1ncc(Cl)c(C(=O)NCc2ccc(C)cc2)n1 ?
SMN2 splice enh: -3%; FLuc counter: -1%

What do the screens show for `CCN(CC)S(=O)(=O)c1ccc2oc(Nc3ccccc3)nc2c1`?
NPC1 promoter act: inconclusive; FLuc counter: 15µM*; ELG1 repair inh: inconclusive; Rab9 promoter act: inconclusive; ELG1 genotoxic: inconclusive

Results for Cc1[nH]c2ccccc2c1/C=N/Nc1ccc(F)cc1F ?
SMN2 splice enh: 28%; NPC1 promoter act: 22%; FLuc counter: inconclusive; ELG1 repair inh: inconclusive; Rab9 promoter act: inconclusive; ELG1 genotoxic: inconclusive

Results for Cc1ccc(NC(=O)C2COc3ccccc3O2)cc1C (centres undefined) ?
NPC1 promoter act: 2.5µM*; FLuc counter: 19µM*; ELG1 repair inh: inconclusive; Rab9 promoter act: inconclusive; ELG1 genotoxic: inconclusive

Results for CSc1ccccc1C(=O)N1CCCC(CCC(=O)NCc2ccc(F)c(F)c2)C1 (centres undefined) ?
NPC1 promoter act: 0%; FLuc counter: 1%; ELG1 repair inh: inconclusive; Rab9 promoter act: 0%; ELG1 genotoxic: -1%

How did Cc1ccc(C(=O)CC(=O)c2cc(Cl)ccc2O)cc1 do in these assays?
SMN2 splice enh: 26%; NPC1 promoter act: 19%; FLuc counter: 17µM*; ELG1 repair inh: inconclusive; Rab9 promoter act: 19%; ELG1 genotoxic: 15µM*

Results for COc1cc(/C=C(\C#N)C(=O)Nc2cccc3ncccc23)ccc1O ?
SMN2 splice enh: 3%; NPC1 promoter act: -4%; FLuc counter: 0%; ELG1 repair inh: -2%; Rab9 promoter act: 0%; ELG1 genotoxic: 0%

How did COC(=O)N1CCC2(CC1)CN(C(=O)Nc1ccccc1)C2 do in these assays?
SMN2 splice enh: -3%

How did CCOC(=O)c1nn(-c2ccc(C)cc2)cc1C(=O)c1ccccc1 do in these assays?
SMN2 splice enh: 11µM*; NPC1 promoter act: 4µM*; FLuc counter: 1.9µM*; ELG1 repair inh: inconclusive; Rab9 promoter act: 2.8µM*; ELG1 genotoxic: 2.6µM*

What do the screens show for `CC(=O)[C@]1(O)CC[C@@H]2[C@H]3C[C@@H](C)C4=CC(=O)CC[C@@]4(C)C3[C@@H](O)C[C@]21C` (some centres undefined)?
SMN2 splice enh: 5%[9.22 µM]

What do the screens show for `COc1ccc(CNC(=O)C(c2ccco2)N(Cc2ccccc2)C(=O)Cc2cccs2)cc1` (centres undefined)?
SMN2 splice enh: 12%; NPC1 promoter act: -1%; FLuc counter: 0%; ELG1 repair inh: 18µM*; Rab9 promoter act: -1%; ELG1 genotoxic: -10%

What do the screens show for `COc1ccc(Nc2nc(-c3cccs3)cs2)c(OC)c1`?
NPC1 promoter act: inconclusive; FLuc counter: 4.8µM*; ELG1 repair inh: inconclusive; Rab9 promoter act: 2.2µM*; ELG1 genotoxic: 5.2µM*

How did C=CCNC(=O)c1cc(-c2ccc(Br)cc2)on1 do in these assays?
SMN2 splice enh: 11µM*; NPC1 promoter act: 1.3µM*; FLuc counter: inconclusive; ELG1 repair inh: inconclusive; Rab9 promoter act: 0.79µM*; ELG1 genotoxic: inconclusive

How did COC(CNC(=O)C1CCCN1C(=O)OCc1ccccc1)OC (centres undefined) do in these assays?
SMN2 splice enh: -3%; NPC1 promoter act: -5%; FLuc counter: -3%; ELG1 repair inh: 8%; Rab9 promoter act: 2%; ELG1 genotoxic: 0%

What do the screens show for `CCOC(=O)c1cccc(NC(=O)c2ccc(N(C)C)cc2)c1`?
SMN2 splice enh: inconclusive; NPC1 promoter act: 0.4µM*; FLuc counter: 1.7µM*; ELG1 repair inh: inconclusive; Rab9 promoter act: 0.28µM*; ELG1 genotoxic: 8%

Results for CCc1ccccc1S(=O)(=O)Cc1ccc(C(=O)NCc2cccs2)o1 ?
SMN2 splice enh: 2%; NPC1 promoter act: -2%; FLuc counter: 0%; ELG1 repair inh: inconclusive; Rab9 promoter act: 2%; ELG1 genotoxic: -10%

What do the screens show for `S=C(NCCCN1CCOCC1)N1CCN(c2nc(-c3ccccc3)cs2)CC1`?
NPC1 promoter act: -8%; FLuc counter: -15%; ELG1 repair inh: inconclusive; Rab9 promoter act: -18%; ELG1 genotoxic: -9%

How did COc1ccc2c(N)c(C(=O)NN)[nH]c2c1 do in these assays?
NPC1 promoter act: -2%; FLuc counter: 17µM*; ELG1 repair inh: -11%; Rab9 promoter act: -3%; ELG1 genotoxic: -6%

Source: PubChem BioAssay
